Structures are written as SMILES. Active and inactive are the calls of the source. How the source made its calls: active means hit-call score of the fitted dose curve at least 0.9, where 1 is the maximum; inactive means score below 0.9.

Read-out in the test: Vascular endothelial growth factor receptor 2 (Homo sapiens) (UniProt P35968)
Nature of the test: BSK_4H_VEGFRII: BioMAP Diversity Plus: 4H Assay for Vascular endothelial growth factor receptor 2 (VEGFR2) Biomarker Activity (AID 2283031). The note with it: primary human endothelial cells (HUVEC); actives raise or lower the signal. As to the method: BSK_4H is a cell-based, multiplexed-readout assay that uses umbilical vein endothelium, a human vascular primary cell, with measurements taken at 24 hours after chemical dosing in a 96-well plate.BSK_4H_VEGFRII is an assay component measured in the BSK_4H assay. It measures VEGFRII antibody related to regulation of gene expression using ELISA technology.Data from the assay component BSK_4H_VEGFRII was analyzed into 1 assay endpoint. This assay endpoint, BSK_4H_VEGFRII, was analyzed with bidirectional fitting relative to DMSO as the negative control and baseline of activity. Using a type of binding reporter, gain or loss-of-signal activity can be used to understand changes in the signaling as they relate to the gene KDR. Furthermore, this assay endpoint can be referred to as a primary readout, because this assay has produced multiple assay endpoints where this one serves a signaling function. To generalize the intended target to other relatable targets, this assay endpoint is annotated to the kinase intended target family, where the subfamily is receptor tyrosine kinase.
The levels of cell surface (or secreted, indicated by the prefix "s") biomarker endpoints were measured by ELISA. Overt cytotoxicity to cells in confluent adherent cultures (all systems other than the BT system) was assessed by measuring total protein levels using sulforhodamine B (SRB) staining in parallel cultures at the time of biomarker measurements, indicated as SRB endpoints. For proliferation assays for adherent cell types, individual cell types are cultured at sub-confluence and relative cell numbers quantified by SRB staining at time points optimized for each system (48 h: 3C and CASM3C systems; 72 h: BT and HDF3CGF systems; 96 h: SAg system). SRB was performed by staining cells with 0.1% SRB after fixation with 10% TCA and reading wells at 560 nm.Viability and proliferation of PBMC (T cells) was quantified by Alamar Blue reduction for the SAg and BT systems. For PBMC viability (referred to as PBMC Cytotoxicity within the assay endpoint names), cells were plated (75,000/well in a 96-well plate) and then chemical samples added for 1 h before addition of activators, SEB and TSST-1 (20 ng/mL final concentration each). Cells were incubated for 90 h. Then, Alamar Blue (20 uL/well) (Invitrogen, Cat DAL1100) was added for 6 h, and the plates were read with a fluorescence microplate reader at 546/580 nm (excitation/emission). For PBMC proliferation, cells were plated and activated as above but incubated for only 16 h prior to addition of Alamar Blue. Plates were read after 6 h.
On to `Cn1cnc([N+](=O)[O-])c1Sc1ncnc2nc[nH]c12`, for which the result was inactive.
For the compound `CC/C(=C\C(=N/O)C(N)=O)C(C)[N+](=O)[O-]` (stereo not given), the result was inactive.
Consider `C=CCCCCCCCCC(=O)O`, for which the result was inactive.
Regarding `CC(C)CCCCCCOC(=O)c1ccc(C(=O)OCCCCCCC(C)C)c(C(=O)OCCCCCCC(C)C)c1`, the result was inactive.
On the same count and under the same terms, under `COCCOc1cc2cc(C(=O)NC3CCN(C(C)C)CC3)n(CC(=O)Nc3ccc(Cl)cn3)c2cn1` stands “inactive”; under `CCCCCCCCCCCCc1ccccc1`, “inactive”.
Still for that read-out and setting: under `Cc1[nH]cnc1C[C@H]1CCc2c(C)c3ccccc3n2C1=O` stands “inactive”.
Regarding `CCOC(=O)c1ccc(C2CCC(NC[C@H](O)COc3ccc(O)c(NS(C)(=O)=O)c3)CC2)cc1` (stereo not given in full), the result was inactive.
As to `C[C@](N)(Cc1ccc(O)c(O)c1)C(=O)O`, the outcome was inactive.
For `COC(=O)c1ccccc1O`, the outcome was inactive.
Turning to `Cc1ccc(S(=O)(=O)O)cc1C`, the outcome was inactive.
Consider `CCCCCCc1ccc(O)cc1O`, for which the result was inactive.
Regarding `O=C(O)CC(O)C(=O)O` (stereo not given), the outcome was inactive.
For the compound `COc1ccc2sc(C(=O)Nc3nnn[nH]3)c(OC(C)C)c2c1`, the AC50 is 17.6 µM (active).
On to `O=C(O)c1cc(N=Nc2ccc(S(=O)(=O)Nc3ccccn3)cc2)ccc1O`, for which the outcome was inactive.
As to `CC(=O)OC[C@H]1O[C@@](COC(C)=O)(O[C@H]2O[C@H](COC(C)=O)[C@@H](OC(C)=O)[C@H](OC(C)=O)[C@H]2OC(C)=O)[C@@H](OC(C)=O)[C@@H]1OC(C)=O`, the result was inactive.
`CC(C)c1cccc(C(C)C)c1N1C(=O)c2ccc(O)cc2C1=O`: the half-maximal activity concentration (AC50) is 20 µM (active).
`O=c1[nH]c2ccc(S(=O)CCN3CCC(Cc4ccc(F)cc4)CC3)cc2o1` (stereo not given): the result was inactive.
In the case of `CCOCCO`, the outcome was inactive.
Regarding `COc1ccc(/C=C/S(=O)(=O)NC(=O)c2ccc(C)cc2Cl)cc1`, the outcome was inactive.
With `C1=CCCC=CCCC=CCC1`, the outcome was inactive.
As for `CC(C)=CCC/C(C)=C\CO`, the result was inactive.
Turning to `CC[C@H](C)C(=O)O[C@H]1C[C@@H](C)C=C2C=C[C@H](C)[C@H](CC[C@@H]3C[C@@H](O)CC(=O)O3)[C@H]21`, the half-maximal activity concentration (AC50) was 27.3 µM (active).
As for `CCOCCOCCOCCO`, the outcome was inactive.
On the same count and under the same terms, under `CCCCC(CC)COC(=O)CCCCCCCCC(=O)OCC(CC)CCCC` (stereo not given) stands “inactive”; under `CCN(C(=O)c1cc(C)cc(OC[C@H](C)Nc2ccncc2)c1)C(C)C`, “inactive”.
As for `NC(=O)NO`, the outcome was inactive.
As to `Nc1ccc(Nc2ccccc2)cc1`, the outcome was inactive.
For the compound `O=C(O)CCN(C1(C(=O)NO)CCCC1)S(=O)(=O)c1ccc(Oc2ccc(F)cc2)cc1`, the result was inactive.
The same measure, in the same setting: under `Cc1ccc(C)c(O)c1` stands “inactive”; under `COC(=O)CC(=O)OC`, “inactive”; under `CCCCCCCCO`, “inactive”.
As for `COc1cccc(-c2ccc(/C=C\CN3CCCCCC3)cc2Cl)c1`, the AC50 was 32.6 µM (active).
The same measure, in the same setting: under `CCOC(=O)COc1ccc2c(c1)CC(NCC(O)c1cccc(Cl)c1)CC2` (stereo not given) stands 34.5 µM (active).
`Oc1ccc2c(c1)-c1ccccc1C2`: the outcome was inactive.
As to `CCCC(=O)OCC`, the outcome was inactive.
In the case of `O=C(CCCCCCCCc1cccnc1)N1CCC(C=C(c2ccccc2)c2ccccc2)CC1`, the half-maximal activity concentration (AC50) was 8 µM (active).
For the compound `CCn1nc(Cc2ccccc2)cc1C1CCN(C[C@H]2C[C@H](N(C)[C@@H](C(=O)O)C(C)C)C[C@@H]2c2cccc(F)c2)CC1`, the result was inactive.
As to `CC[C@H]1CC[C@H](NCc2cc3c(cc2OC)[C@H]2C[C@H]2C(=O)N3C)[C@H](c2ccccc2)N1`, the outcome was inactive.
With `O=C1CCC(N2C(=O)c3ccccc3C2=O)C(=O)N1` (stereo not given), the outcome was inactive.

By AC50 is commonly meant the concentration giving half of the maximal activity seen.

The record behind these values is PubChem BioAssay (EPA / NIEHS).
